Inconclusive results are not listed. Activity calls are given as the source filed them. The call rests on the fitted dose curve.
Biological target: Atrial natriuretic peptide receptor 1 (Homo sapiens) (UniProt P16066)
Assay: Natriuretic polypeptide receptor (hNpr1) antagonism - Pilot CMLD screen (AID 1347052);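 further: HEK293 cells with hNpr1 stimulated by hNppA peptide at 0.1 nM; cGMP level read as GloSensor luciferase luminescence after agonist stimulation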
Details: HEK293 hNpr1 GloSensor cGMP luminescence, ANP-stimulated; series mostly up to 9.22 µM; activity change, negative = inhibition: at the top concentration
On the % scale 0 is the no-effect control and ±100 the full control effect.

Chain of Atrial natriuretic peptide receptor 1 (Homo sapiens) (P16066 whole entry, looked up): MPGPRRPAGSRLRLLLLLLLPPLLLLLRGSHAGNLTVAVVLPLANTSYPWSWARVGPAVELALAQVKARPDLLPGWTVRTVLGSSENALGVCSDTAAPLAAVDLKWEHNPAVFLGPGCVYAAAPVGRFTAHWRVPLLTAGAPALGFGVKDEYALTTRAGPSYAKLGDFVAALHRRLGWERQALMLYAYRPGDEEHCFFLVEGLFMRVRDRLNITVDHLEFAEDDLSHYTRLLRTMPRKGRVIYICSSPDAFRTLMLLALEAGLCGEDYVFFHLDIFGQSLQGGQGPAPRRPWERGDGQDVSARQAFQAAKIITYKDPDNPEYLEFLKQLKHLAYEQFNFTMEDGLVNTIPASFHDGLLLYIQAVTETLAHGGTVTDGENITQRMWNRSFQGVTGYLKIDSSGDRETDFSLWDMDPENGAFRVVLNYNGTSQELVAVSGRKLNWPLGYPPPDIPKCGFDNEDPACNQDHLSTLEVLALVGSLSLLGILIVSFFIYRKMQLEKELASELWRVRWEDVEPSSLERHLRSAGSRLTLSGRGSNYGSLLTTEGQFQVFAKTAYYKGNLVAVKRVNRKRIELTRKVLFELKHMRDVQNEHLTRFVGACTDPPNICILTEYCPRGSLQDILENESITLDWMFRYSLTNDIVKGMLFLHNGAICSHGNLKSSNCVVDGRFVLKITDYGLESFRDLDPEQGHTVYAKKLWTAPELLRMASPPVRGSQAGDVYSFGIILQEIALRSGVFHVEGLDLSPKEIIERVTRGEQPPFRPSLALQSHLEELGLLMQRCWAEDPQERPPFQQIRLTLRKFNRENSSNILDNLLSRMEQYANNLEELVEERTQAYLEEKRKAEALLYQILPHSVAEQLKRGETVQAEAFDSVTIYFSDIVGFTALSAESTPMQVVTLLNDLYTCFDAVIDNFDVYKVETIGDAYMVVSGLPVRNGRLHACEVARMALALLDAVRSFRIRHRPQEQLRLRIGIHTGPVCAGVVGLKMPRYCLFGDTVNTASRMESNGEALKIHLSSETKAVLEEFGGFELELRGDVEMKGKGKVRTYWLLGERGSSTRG

Activity change, negative = inhibition, inactive:
COc1ccc2c3c(c(=O)oc2c1)[C@H]1O[C@](CCCCN2C(=O)c4ccccc4C2=O)(Cc2cc(OC)c(OC)cc21)O3 -0.657%
C=CCNC(=O)N1CCc2nc(-c3ccc(OC)cc3C)c3c(c2C1)CO[C@@H](c1ccccc1)C3 5.79%
Cn1c(-c2ccccc2)c(O)c(=O)c2ccccc21 -2.97%
COc1cccc([C@H]2Oc3ccc(OC)cc3C(=NO[C@H](C)c3cn([C@H](CO)Cc4ccccc4)nn3)[C@H]2O)c1 3.24%
CCCCC1=CC2=C(c3ccco3)C(=O)C(C)(OC(=O)c3ccc(OC)cc3)C(=O)C2=CN1C(CO)CO (configuration not stated) 0.0076%
CNc1ccccc1C(=O)OCC(C)=O 3.3%
CC1=C2[C@H](O)[C@H]([C@@H](C)C(=O)NCCC(C)C)CC[C@@]2(C)C=CC1=O -2.47%
CC#C[C@H](C)[C@@H](OCOC)[C@H](C[C@H](C)Cc1cc(Br)cc(OCc2ccccc2)c1OC)OC 0.146%
COC(=O)c1ccc(CN2C(=O)[C@]3(OCCC=C[C@@H]3C)c3cc(OC)ccc32)cc1 0.557%
COc1cccc([C@@H]2Oc3ccc(OC)cc3C[C@@H]2OC(=O)N[C@H]2CCCc3ccccc32)c1 5.08%
CCN1C(=NCc2cccc(C(F)(F)F)c2)NC(c2cccs2)C(C(=O)OC)=C1C (configuration not stated) -2.58%
O=C1CCCC=C1[C@@H](O)CCOC(c1ccccc1)(c1ccccc1)c1ccccc1 2.91%
CC(C)[C@@H](OCc1ccccc1)[C@H](C)CON=C1[C@H]2CCn3c(=O)n(-c4ccccc4)c(=O)n3[C@@H]2[C@H](O)[C@@H]2O[C@H]12 -0.898%
CC1(OC(=O)C2CCCC2)C(=O)C=C2C=C(c3ccsc3)N(Cc3ccccc3)C=C2C1=O (configuration not stated) -1.76%
CC1=C(C)CC(c2ccccc2)C(C(=O)c2ccccc2O)C1 (configuration not stated) 4.94%
COc1ccc(O[C@H]2C=C[C@@H](c3ccccc3)O[C@H]2CON=C2c3cc(OC)ccc3O[C@H](c3cccc(OC)c3)[C@H]2O)cc1 4.49%
COc1cccc([C@@H]2Oc3ccc(Br)cc3C(=O)[C@@H]2OC(=O)N[C@H]2CCCc3ccccc32)c1 4.99%
CC(C)(C)OC(=O)N1CCC[C@@H]1C(O)(c1ccccc1)c1ccccc1 -0.052%
C=CCN1C(=O)[C@]2(O[C@H](C)CC3=CCCC32)c2c(Br)cccc21 (some centres not stated) 8.54%
N#CCCN(CC#Cc1ccccc1)OCc1ccccc1 0.431%
c1ccc(CCc2nc(-c3ccccc3)oc2NC2CCCCC2)cc1 0.308%
CC(CCC(=O)OC[C@H]1O[C@H](C#Cc2ccccc2)C=C[C@H]1Oc1ccc(C)cc1)=NO[C@H](C)c1cn([C@@H]2COC[C@@H]2O)nn1 0.386%
COC(=O)C1=C(C(=O)OC)[C@@H]2N(C)c3ccc(OC)cc3[C@@]23C[C@@H](C(=O)OC)N(C(=O)NCCBr)C3=N1 -1.13%
CC1(OC(=O)C2CCCC2)C(=O)C=C2C=C(c3ccsc3)N(C3CCCCC3)C=C2C1=O (configuration not stated) 12.4%
CC1(C)CC(=O)C2=C(C1)O[C@@]1(c3ccsc3)Cc3cc(C#N)ccc3[C@H]2O1 2.48%
Cc1ccc(S(=O)(=O)n2c3ccccc3c3nnc(C(=O)c4ccccc4)nc32)cc1 -0.93%

Potency, inactive:
C=CCN1c2ccccc2[C@]23CCC(=O)N(CCOC)C2=NC(C(=O)OC)=C(C(=O)OC)[C@H]13

From PubChem BioAssay (NCATS)
